Test results published in PubChem BioAssay AID1159580 (chemical genetic matrix, 2015).
Several values for one entry are separate records, joined by “and”; a condition that tells them apart may be missing. Equal values may be shown once. About 2,000 (36%) of roughly 5,500 compounds were called active. Inconclusive results (about 18%) are left out. Rule as the data show it: active = normalized growth mostly below about 0.91 (no sharp cut-off); inconclusive = no clear call, values can overlap the other calls; inactive = mostly above about 0.92. Some of the results follow. A structure can be active in one record and inactive in another.

Assay: chemical genetic growth profiling, strain panel (AID 1159580);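 also: tested at 20 µM; growth read once vehicle control cultures reached saturation at 30 °C; 1 = growth at the plate median or of vehicle wells; lower values mean less growth of the strain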
Details: growth OD

With `COc1ccccc1N1CCNCC1` the normalized growth (S. cerevisiae deletion strains, locus YAL013W, strain DEP1, stronger effect = lower value) was 1.01 (inactive) and 0.975 (inactive), the normalized growth (S. cerevisiae deletion strains, locus YAL040C, strain CLN3, stronger effect = lower value) was 0.965 (inactive) and the normalized growth (S. cerevisiae deletion strains, locus YBR021W, strain FUR4, stronger effect = lower value) was 1.01 (inactive). The normalized growth (S. cerevisiae deletion strains, locus YBR229C, strain ROT2, stronger effect = lower value) was 1.01 (inactive), the normalized growth (S. cerevisiae deletion strains, locus YCL029C, strain bik1, stronger effect = lower value) was 1.03 (inactive) and the normalized growth (S. cerevisiae deletion strains, locus YCL061C, strain MRC1 (second series), stronger effect = lower value) was 0.993 (inactive). The normalized growth (S. cerevisiae deletion strains, locus YDL035C, strain GPR1, stronger effect = lower value) was 1.01 (inactive), the normalized growth (S. cerevisiae deletion strains, locus YDL074C, strain BRE1, stronger effect = lower value) was 1.01 (inactive) and the normalized growth (S. cerevisiae deletion strains, locus YDL101C, strain DUN1, stronger effect = lower value) was 1 (inactive). The normalized growth (S. cerevisiae deletion strains, locus YDL134C, strain PPH21, stronger effect = lower value) was 1.01 (inactive), the normalized growth (S. cerevisiae deletion strains, locus YDL185W, strain tfp1, stronger effect = lower value) was 1.03 (inactive) and the normalized growth (S. cerevisiae deletion strains, locus YDL192W, strain arf1, stronger effect = lower value) was 1.03 (inactive). The normalized growth (S. cerevisiae deletion strains, locus YDR101C, strain arx1, stronger effect = lower value) was 1.02 (inactive), the normalized growth (S. cerevisiae deletion strains, locus YDR150W, strain NUM1, stronger effect = lower value) was 1 (inactive) and 0.996 (inactive) and the normalized growth (S. cerevisiae deletion strains, locus YDR162C, strain NBP2, stronger effect = lower value) was 1.01 (inactive). For the same molecule, the normalized growth (S. cerevisiae deletion strains, locus YDR318W, strain mcm21, stronger effect = lower value) was 1.03 (inactive), the normalized growth (S. cerevisiae deletion strains, locus YDR363W, strain ESC2, stronger effect = lower value) was 0.962 (inactive) and the normalized growth (S. cerevisiae deletion strains, locus YDR388W, stronger effect = lower value) was 1.03 (inactive). The normalized growth (S. cerevisiae deletion strains, locus YDR502C, strain sam2, stronger effect = lower value) was 1.02 (inactive), the normalized growth (S. cerevisiae deletion strains, locus YEL061C, strain CIN8, stronger effect = lower value) was 1.01 (inactive) and the normalized growth (S. cerevisiae deletion strains, locus YER002W, strain NOP16, stronger effect = lower value) was 0.99 (inactive). The normalized growth (S. cerevisiae deletion strains, locus YER110C, stronger effect = lower value) was 1.03 (inactive), the normalized growth (S. cerevisiae deletion strains, locus YER155C, strain BEM2, stronger effect = lower value) was 1.01 (inactive) and the normalized growth (S. cerevisiae deletion strains, locus YER167W, strain BCK2, stronger effect = lower value) was 1.03 (inactive). For the same molecule, the normalized growth (S. cerevisiae deletion strains, locus YGL078C, strain dbp3, stronger effect = lower value) was 1.02 (inactive), the normalized growth (S. cerevisiae deletion strains, locus YGL086W, strain mad1, stronger effect = lower value) was 1.02 (inactive) and the normalized growth (S. cerevisiae deletion strains, locus YGL248W, strain PDE1, stronger effect = lower value) was 1.01 (inactive). For the same molecule, the normalized growth (S. cerevisiae deletion strains, locus YGR078C, strain PAC10, stronger effect = lower value) was 1 (inactive), the normalized growth (S. cerevisiae deletion strains, locus YGR135W, strain pre9, stronger effect = lower value) was 1.02 (inactive) and the normalized growth (S. cerevisiae deletion strains, locus YGR229C, strain SMI1, stronger effect = lower value) was 0.999 (inactive). The normalized growth (S. cerevisiae deletion strains, locus YGR252W, strain gcn5, stronger effect = lower value) was 1.05 (inactive), the normalized growth (S. cerevisiae deletion strains, locus YHR030C, strain SLT2, stronger effect = lower value) was 0.999 (inactive) and the normalized growth (S. cerevisiae deletion strains, locus YHR079C, strain IRE1 (second series), stronger effect = lower value) was 1.03 (inactive). For the same molecule, the normalized growth (S. cerevisiae deletion strains, locus YHR094C, strain hxt1, stronger effect = lower value) was 1.03 (inactive), the normalized growth (S. cerevisiae deletion strains, locus YHR129C, strain ARP1, stronger effect = lower value) was 1 (inactive) and the normalized growth (S. cerevisiae deletion strains, locus YHR200W, strain rpn10, stronger effect = lower value) was 1.03 (inactive). For the same molecule, the normalized growth (S. cerevisiae deletion strains, locus YIL066C, strain RNR3, stronger effect = lower value) was 1.01 (inactive), the normalized growth (S. cerevisiae deletion strains, locus YIL073C, strain SPO22, stronger effect = lower value) was 1.12 (inactive) and the normalized growth (S. cerevisiae deletion strains, locus YIL125W, strain kgd1, stronger effect = lower value) was 1.02 (inactive). For the same molecule, the normalized growth (S. cerevisiae deletion strains, locus YIR030C, strain dcg1, stronger effect = lower value) was 1.04 (inactive), the normalized growth (S. cerevisiae deletion strains, locus YJL095W, strain BCK1, stronger effect = lower value) was 1 (inactive) and the normalized growth (S. cerevisiae deletion strains, locus YJL134W, strain LCB3, stronger effect = lower value) was 0.999 (inactive). For the same molecule, the normalized growth (S. cerevisiae deletion strains, locus YJL168C, strain set2, stronger effect = lower value) was 1.04 (inactive), the normalized growth (S. cerevisiae deletion strains, locus YJL187C, strain SWE1 (second series), stronger effect = lower value) was 1.01 (inactive) and the normalized growth (S. cerevisiae deletion strains, locus YJR043C, strain POL32, stronger effect = lower value) was 1.01 (inactive). The normalized growth (S. cerevisiae deletion strains, locus YJR075W, strain HOC1, stronger effect = lower value) was 0.969 (inactive) and 0.984 (inactive), the normalized growth (S. cerevisiae deletion strains, locus YKL009W, strain mrt4, stronger effect = lower value) was 0.986 (inactive) and the normalized growth (S. cerevisiae deletion strains, locus YKL068W, stronger effect = lower value) was 1.01 (inactive). The normalized growth (S. cerevisiae deletion strains, locus YKL085W, strain MDH1 (second series), stronger effect = lower value) was 1.04 (inactive), the normalized growth (S. cerevisiae deletion strains, locus YKL085W, strain MDH1, stronger effect = lower value) was 1.04 (inactive) and the normalized growth (S. cerevisiae deletion strains, locus YKL190W, strain CNB1, stronger effect = lower value) was 0.994 (inactive). The normalized growth (S. cerevisiae deletion strains, locus YKR001C, strain vps1, stronger effect = lower value) was 1.04 (inactive), the normalized growth (S. cerevisiae deletion strains, locus YLR039C, strain RIC1, stronger effect = lower value) was 1.05 (inactive) and the normalized growth (S. cerevisiae deletion strains, locus YLR058C, strain SHM2, stronger effect = lower value) was 1.01 (inactive). The normalized growth (S. cerevisiae deletion strains, locus YLR102C, strain apc9, stronger effect = lower value) was 1.04 (inactive), the normalized growth (S. cerevisiae deletion strains, locus YLR262C, strain YPT6, stronger effect = lower value) was 1.06 (inactive) and the normalized growth (S. cerevisiae deletion strains, locus YLR268W, strain sec22, stronger effect = lower value) was 1.02 (inactive). For the same molecule, the normalized growth (S. cerevisiae deletion strains, locus YLR330W, strain CHS5, stronger effect = lower value) was 1 (inactive), the normalized growth (S. cerevisiae deletion strains, locus YLR342W, strain FKS1 (second series), stronger effect = lower value) was 1.01 (inactive) and the normalized growth (S. cerevisiae deletion strains, locus YLR371W, strain rom2, stronger effect = lower value) was 1.03 (inactive). For the same molecule, the normalized growth (S. cerevisiae deletion strains, locus YLR418C, strain cdc73, stronger effect = lower value) was 1.04 (inactive), the normalized growth (S. cerevisiae deletion strains, locus YML016C, strain PPZ1, stronger effect = lower value) was 1.01 (inactive) and the normalized growth (S. cerevisiae deletion strains, locus YML032C, strain rad52, stronger effect = lower value) was 1.03 (inactive). For the same molecule, the normalized growth (S. cerevisiae deletion strains, locus YML124C, strain tub3, stronger effect = lower value) was 1.02 (inactive), the normalized growth (S. cerevisiae deletion strains, locus YMR078C, strain ctf18, stronger effect = lower value) was 1.04 (inactive) and the normalized growth (S. cerevisiae deletion strains, locus YMR223W, strain ubp8, stronger effect = lower value) was 1.03 (inactive). The normalized growth (S. cerevisiae deletion strains, locus YMR263W, strain SAP30, stronger effect = lower value) was 0.997 (inactive) and 0.985 (inactive), the normalized growth (S. cerevisiae deletion strains, locus YMR307W, strain GAS1, stronger effect = lower value) was 0.992 (inactive) and 1 (inactive) and the normalized growth (S. cerevisiae deletion strains, locus YNL067W, strain RPL9B, stronger effect = lower value) was 1 (inactive). The normalized growth (S. cerevisiae deletion strains, locus YNL128W, strain TEP1, stronger effect = lower value) was 1.01 (inactive), the normalized growth (S. cerevisiae deletion strains, locus YNL153C, strain GIM3, stronger effect = lower value) was 0.987 (inactive) and 1.27 [resistant] (active) and the normalized growth (S. cerevisiae deletion strains, locus YNL175C, strain NOP13, stronger effect = lower value) was 0.992 (inactive). The normalized growth (S. cerevisiae deletion strains, locus YNL197C, strain WHI3, stronger effect = lower value) was 1.02 (inactive), the normalized growth (S. cerevisiae deletion strains, locus YNL224C, strain SQS1, stronger effect = lower value) was 0.994 (inactive) and the normalized growth (S. cerevisiae deletion strains, locus YNL233W, strain BNI4, stronger effect = lower value) was 1.02 (inactive). For the same molecule, the normalized growth (S. cerevisiae deletion strains, locus YNL250W, strain rad50, stronger effect = lower value) was 1.05 (inactive), the normalized growth (S. cerevisiae deletion strains, locus YNL271C, strain bni1, stronger effect = lower value) was 1.04 (inactive) and the normalized growth (S. cerevisiae deletion strains, locus YNL298W, strain CLA4, stronger effect = lower value) was 1.05 (inactive). The normalized growth (S. cerevisiae deletion strains, locus YNL307C, strain MCK1, stronger effect = lower value) was 1.05 (inactive), the normalized growth (S. cerevisiae deletion strains, locus YNL322C, strain KRE1, stronger effect = lower value) was 1.01 (inactive) and 0.972 (inactive) and the normalized growth (S. cerevisiae deletion strains, locus YNR052C, strain pop2, stronger effect = lower value) was 1.03 (inactive). For the same molecule, the normalized growth (S. cerevisiae deletion strains, locus YOL006C, strain TOP1, stronger effect = lower value) was 0.997 (inactive), the normalized growth (S. cerevisiae deletion strains, locus YOL012C, strain htz1) was 0.807 (inactive) and the normalized growth (S. cerevisiae deletion strains, locus YOL147C, strain pex11, stronger effect = lower value) was 1.02 (inactive). The normalized growth (S. cerevisiae deletion strains, locus YOR061W, strain CKA2, stronger effect = lower value) was 1.01 (inactive), the normalized growth (S. cerevisiae deletion strains, locus YOR069W, strain VPS5, stronger effect = lower value) was 0.997 (inactive) and the normalized growth (S. cerevisiae deletion strains, locus YOR083W, strain WHI5 (second series), stronger effect = lower value) was 1 (inactive). The normalized growth (S. cerevisiae deletion strains, locus YOR136W, strain idh2, stronger effect = lower value) was 1.03 (inactive), the normalized growth (S. cerevisiae deletion strains, locus YOR144C, strain elg1, stronger effect = lower value) was 1.03 (inactive) and the normalized growth (S. cerevisiae deletion strains, locus YOR184W, strain ser1, stronger effect = lower value) was 1.05 (inactive). For the same molecule, the normalized growth (S. cerevisiae deletion strains, locus YOR316C, strain cot1, stronger effect = lower value) was 1.03 (inactive), the normalized growth (S. cerevisiae deletion strains, locus YPL055C, strain LGE1, stronger effect = lower value) was 1.03 (inactive) and 0.983 (inactive) and the normalized growth (S. cerevisiae deletion strains, locus YPL241C, strain CIN2, stronger effect = lower value) was 1.01 (inactive). The normalized growth (S. cerevisiae deletion strains, locus YPR119W, strain clb2, stronger effect = lower value) was 1.02 (inactive), the normalized growth (S. cerevisiae deletion strains, locus YPR141C, strain kar3, stronger effect = lower value) was 1.03 (inactive) and the normalized growth (S. cerevisiae deletion strains, locus YPR163C, strain tif3, stronger effect = lower value) was 1.03 (inactive). The normalized growth (S. cerevisiae deletion strains, locus YPR167C, strain met16, stronger effect = lower value) was 1.03 (inactive), the normalized growth (S. cerevisiae deletion strains, strain wtn01, stronger effect = lower value) was 1.01 (inactive) and the normalized growth (S. cerevisiae strains, strain wild type, stronger effect = lower value) was 1.01 (inactive).
